Assay outcomes deposited in PubChem BioAssay by National Center for Advancing Translational Sciences (NCATS).
This is one part of a sample in which hits are shown more often than they occur.
Cycloheximide cs = Cycloheximide Counterscreen for Small Molecule Inhibitors of Shiga Toxin; cell reporter, cycloheximide protein synthesis inhibition counterscreen; 12% of 300,000 active; max response, %; in the data active means max response mostly above about 13%, no sharp cut-off; inactive means mostly below about 14%; further: read at 38.3 µM for the half of the compounds with a filed dose; 0% is about no effect
Shiga toxin inh = A qHTS for Small Molecule Inhibitors of Shiga Toxin; Vero cells, Shiga toxin protein synthesis inhibition reporter; inhibition, % at 38.7 µM; 9.2% of 290,000 active; in the data active means inhibition mostly above about 28%, no sharp cut-off; inactive means mostly below about 43%; further: 0% is about no effect
AMA1 RON2 block = qHTS for Inhibitors of AMA1-RON; Towards Development of Antimalarial Drug Lead: Primary Screen | Plasmodium falciparum AMA1 (3D7) - RON2 peptide interaction | AlphaScreen AMA1-biotinylated RON2 peptide binding | Potency, µM (top dose mostly 58.2 µM), without a hit: at the top dose activity change, negative = inhibition, actives largely listed as inhibitors | 0.2% of 360,000 active | AID 720542, 2013; active means well fitted inhibition curve with a large enough effect; inconclusive means small, poorly fitted or top-dose-only effect; inactive means no such curve, though single readings can be large or run the other way;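 further: potency means the concentration at half of the fitted maximal effect; 0% = vehicle wells and -100% = peptide control; nearly all actives have a fitted effect of over 45% in size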
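AMA1 (3D7) with his tag at 25 nM final met compounds first, then biotinylated RON2 peptide at 25 nM; detection used donor plus acceptor beads, 10 µg/mL apiece, read by AlphaScreen after 30 min at room temperature.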
LASV entry inh = qHTS for Inhibitors of binding or entry into cells for Lassa Virus; Lassa virus pseudotype entry inhibition, cell reporter; AID 540256, 2011; 1.2% of 300,000 active; Potency, µM (highest dose often 37.9 µM), for the others: top-dose activity change, negative = inhibition, hits mostly inhibitors; calls by dose curve; tested in HEK293 cells; further: potency means the concentration at half of the fitted maximal effect; on the % scale 0 is the no-effect control and ±100 the full control effect; nearly all actives have a fitted effect of over 50% in size
MARV entry inh = qHTS for inhibitors of binding or entry into cells for Marburg Virus; Potency, µM (titrated, usually from 37.8 µM), for the others: at the highest dose activity change, negative = inhibition, most hits filed as inhibitors; Marburg virus pseudotyped entry inhibition, cell reporter; 1.8% of 300,000 active; calls by dose curve; tested in HEK293 cells; further: potency means the concentration at half of the fitted maximal effect; on the % scale 0 is the no-effect control and ±100 the full control effect
* hit, by the source's call; ? = inconclusive; . = no result shown; + = active, no number; [ ] = dose if it differs, or a comment.

SMILES	Cycloheximide cs	Shiga toxin inh	AMA1 RON2 block	LASV entry inh	MARV entry inh
O=C1/C(=C/c2ccncc2)N=C2CCCCCN12	11	-6	-1%	.	.
O=C(Nc1ccc2c(c1)OCO2)c1cnc2n(c1=O)CCS2	29*	49*	-11%	-2%	19%
O=C(C[n+]1ccccn1)c1ccccc1	15*	40*	-10%	30%	8%
COc1ccc(CNCCC(c2ccccc2)c2ccc(OC(C)C)cc2)cc1OC (stereo not given)	-10	-7	-17%	6.3µM*	?
CC(=O)Oc1ccc(N2C(=O)CCC2=O)cc1	-1	-5	20%	?	1%
c1ccc(-c2csc(N3CCN(c4ccccn4)CC3)n2)cc1	31*	78*	-15%	-3%	17%
Cc1ncc(CN2CCCC(C(=O)c3ccc(C(C)(C)C)cc3)C2)s1 (stereo not given)	9.9*	44	-14%	.	.
CCO/N=C(\N)c1[nH]ncc1Br	6	-3	4%	.	.
O=C(O)c1ccc(-c2c3nc(c(-c4ccc(C(=O)O)cc4)c4ccc([n-]4)c(-c4ccc(C(=O)O)cc4)c4nc(c(-c5ccc(C(=O)O)cc5)c5ccc2[n-]5)C=C4)C=C3)cc1.[Mn+3]	-4	-11	.	.	.
Cc1ccc(-c2ccccc2NC(=O)CCl)o1	16*	51	-3%	-22%	?
CCOC(=O)C1(CC2CCCCO2)CCN(Cc2ccc(OC)cc2F)CC1 (stereo not given)	-2	12	6%	?	?
NC(=O)c1cc2ccc(O)cc2oc1=NCc1ccccc1	16*	-5	-15%	?	-2%
CCc1ccc(NC(=O)Cn2ccn(-c3ccc(OC)cc3)c(=O)c2=O)cc1	.	.	.	7%[46.1 µM]	.
Nc1ncn([C@@H]2O[C@H](CO)[C@@H](O)[C@H]2O)c(=O)n1	.	.	0%	4.1µM*	?
COc1ccc(NC(=O)C2CC3CCC2C3)c(OC)c1 (stereo not given)	.	.	5%	1%[46.1 µM]	13%[46.1 µM]
O=C(c1ccc(-c2nc3ccccc3s2)s1)N1CCOCC1	-2	-4	-4%	3.5µM*	?
Cc1ccccc1NC(=O)c1onc2c1CCCC2	49*	123*	-14%	?	-17%
O=C(NC1CC2CCCC(C1)N2C(=O)Nc1ccc(F)cc1)c1ccccc1 (stereo not given)	-3	-4	4%	2%	-17%[46.1 µM]
COc1cc(NC(=O)CSc2cc(=O)n(C)c3ccccc23)cc(OC)c1OC	.	.	.	12%[46.1 µM]	?
O=C(NC12CC3CC(CC(C3)C1)C2)c1ccco1	0	-16	3%	-8%	-9%
CN(C(=O)COC(=O)CNC(=O)c1cccs1)c1c(N)n(Cc2ccccc2)c(=O)[nH]c1=O	.	.	-6%	.	.
CCCCCCCCCCCCCC/C(C(=O)O)=C(\C)C(=O)O	-8	-5	.	.	.
CC(=O)Nc1ccc(C(=O)OCCCOC(=O)c2ccc(NC(C)=O)cc2)cc1	-2	-2	-7%	.	.
O=C(c1ccc(Cl)c([N+](=O)[O-])c1)N1CCCc2ccccc21	34*	39*	-2%	.	.
C/C(=N\NC(=O)c1ccc(Cl)cc1)c1cccc(NC(=O)c2cccnc2)c1	38*	45*	59%	23%	-9%
SMILES	Cycloheximide cs	Shiga toxin inh	AMA1 RON2 block	LASV entry inh	MARV entry inh
O=C(OC1CCN(CCCl)CC1)C(c1ccccc1)c1ccccc1	.	.	-2%	.	10µM*
CSc1nsc(/C=C/Nc2ccc(F)cc2)c1C#N	10	38	25%	.	.
Cc1cccn2c(=O)cc(CSc3nnc(NC(=O)COc4ccccc4)s3)nc12	.	.	.	5%[46.1 µM]	.
CC1=C(Br)C2=C(CC1)NC(=O)/C2=N\N1C(=O)C2CCCCC2C1=O (stereo not given)	.	.	.	.	-18%
CCOc1ccc(NC(=O)c2ccc3c(c2)N(C)CCS3)cc1	.	.	-8%	.	.
COc1ccc(C(=O)N2CCN(c3nc4c(C)c(Cl)ccc4s3)CC2)c(OC)c1	.	.	.	-14%[46.1 µM]	.
O=C(c1cccc(-c2nnc(-c3ccccc3)o2)c1)N1CCCCC1	51*	66*	6%	-14%	9%
Cc1ccc(-c2nn3c(C)nnc3s2)cc1N	16*	48	-3%	15%	?
